Source: PubChem BioAssay AID1688 (National Center for Advancing Translational Sciences (NCATS), 2009)
The whole screen tested about 220,000 compounds, of which about 2,400 (1.1%) were called active. Where a call stands in place of a potency, no number is given. Inconclusive results (about 7%) are left out. The sample holds actives, similar compounds and a random draw of the others, so the mix is not that of the screen. The call rests on the fitted dose curve; in most records, active means well fitted inhibition curve with a large enough effect; inconclusive means small, poorly fitted or top-dose-only effect, or effect the other way; inactive means no such curve, though single readings can be large or run the other way.

Assay: qHTS Multiplex Assay to Identify Dual Action Probes in a Cell Model of Huntington: Aggregate Formation (GFP); further: nearly all actives have a fitted effect of over 60% in size
Conditions: PC12 HttQ103-GFP aggregates, Acumen cytometry, 40 h; series mostly up to 9.22 µM
Summary of the method: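 Quantitative HTS on tebufenozide-induced (100 nM) PC12 cells stably expressing polyQ103 Huntingtin exon 1–GFP. Reduction of bright GFP aggregates, detected by laser scanning cytometry after lysis, identified actives across the titration.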
Potency means the concentration at half of the fitted maximal effect.

Row | SMILES | Potency
1 | O=C(NCc1cccnc1)C(=O)Nc1nc(-c2ccccc2)cs1 | inactive
2 | Cc1c(C(=O)OC(C)C)sc(NC(=O)c2cccnc2)c1C#N | 11.2 µM (active)
3 | CCc1cc2c(NC3CCCC3)ncnc2s1 | inactive
4 | Cc1ccc(N=Nc2c(C)[nH]n(-c3ccccc3)c2=O)cc1 | inactive
5 | Cc1[nH]n(-c2cccc(Cl)c2)c(=O)c1/C=N/n1c(C)nc2ccccc2c1=O | inactive
6 | O=c1c2ccccc2nc2n1C(CSCc1ccccc1)CS2 (stereo unspecified) | 11.2 µM (active)
7 | Cn1c(=O)c2c(nc(OCc3cccnc3)n2Cc2ccccc2)n(C)c1=O | 12.6 µM (active)
8 | Cc1nn(Cc2ccc(Cl)c(Cl)c2)c(C)c1NC(=O)c1cc(C2CC2)on1 | 17.8 µM (active)
9 | CCCCSc1nc2ccccc2[nH]1 | inactive
10 | CCC(=O)N1CCCc2ccccc21 | inactive
11 | Cn1nc(C(F)(F)F)c(-c2ccc(F)cc2)c1NC(=O)CSCC(=O)O | inactive
12 | C/C=N/N(c1ccccc1)c1ccccc1 | inactive
13 | COC(=O)c1ccc(CSc2ccccc2C)o1 | inactive
14 | Cc1ccc(S(=O)(=O)N2CCN(C(=O)COC(=O)c3c(C)noc3C)CC2)c(C)c1 | inactive
15 | CCOc1ccc(NC(=O)c2ccccc2NS(C)(=O)=O)cc1 | inactive
16 | Clc1ccc2nc(-c3ccccc3)nc(C(Cl)Cl)c2c1 | 1.41 µM (active)
17 | Cc1cc(Cl)ccc1NNC(=O)c1snnc1C | inactive
18 | CCC(=O)Nc1cccc(C2=NOC3(C2)C[C@@H](C(N)=O)N(C(=O)c2cc([N+](=O)[O-])cc([N+](=O)[O-])c2C)C3)c1 (stereo partly specified) | inactive
19 | O=P(O)(CN1CCCCCC1)C1Cc2ccccc2C1 | inactive
20 | CCOC(=O)C1=C(N)N2C(=O)C(C)SC2=C(C(=O)OCC)C1c1cc(OC)c(OC)c(OC)c1 (stereo unspecified) | inactive
21 | COc1ccc2c(c1)SC(C)CC2=O (stereo unspecified) | inactive
22 | CN(C)S(=O)(=O)c1ccc(NC(=O)COC(=O)Cn2[nH]c(=O)c3ccccc3c2=O)cc1 | inactive

Row | SMILES | Potency
23 | c1coc(CNc2ncnc3ccccc23)c1 | 7.94 µM (active)
24 | O=C(C[n+]1cc(-c2ccc(Cl)c(Cl)c2)n2c1CCC2)c1cccs1 | inactive
25 | CN1CCN(S(=O)(=O)c2ccc(NC(=O)c3ccco3)cc2)CC1 | inactive
26 | CCn1c(CN2C(=O)CSc3ccccc32)n[nH]c1=S | inactive
27 | COC(=O)c1sccc1NC(=O)CC1C(=O)NCCN1C(=O)Nc1ccc(F)cc1F (stereo unspecified) | inactive
28 | Clc1ccc(CSc2nnc3c(n2)[nH]c2ccccc23)cc1 | inactive
29 | COc1ccc(Cl)cc1CSc1ncn[nH]1 | inactive
30 | O=C(Nc1cc(Cl)cc(Cl)c1)C(NCCCO)c1ccccc1 (stereo unspecified) | inactive
31 | CC(=O)Nc1ccc(C(=O)/C=C/c2ccc[nH]2)cc1 | 11.2 µM (active)
32 | Nn1c(SCc2ccccc2)nnc1C1CCCCC1 | inactive
33 | Cc1ccc(S(=O)(=O)NNC(=S)NC(C)(C)C)cc1 | inactive
34 | Cc1nc(SCC(=O)N2CC(=O)Nc3ccccc32)c2c(C)c(C)sc2n1 | inactive
35 | COc1ccc(-c2nn(C)c(=O)c3ccccc23)cc1NC(=O)COc1ccccc1 | inactive
36 | CN(C)/C=C/c1c(C#N)c(=O)ncn1Cc1ccccc1 | inactive
37 | Cc1ccc(NC(=O)c2ccc(CSc3ncnc4nc[nH]c34)cc2)c(C)c1 | inactive
38 | C=C(C)CNC(=S)Nc1ccc(S(=O)(=O)Nc2cnc3ccccc3n2)cc1 | inactive
39 | O=C(NC(Nc1nc2ccc([N+](=O)[O-])cc2s1)(C(F)(F)F)C(F)(F)F)c1ccccc1 | 0.126 µM (active)
40 | Cc1ccc(NNC(=O)c2cccs2)cc1Cl | inactive
41 | Cn1nc(C(F)(F)F)c(C(=O)Nc2cccc(C(F)(F)F)c2)c1SCc1ccc(Cl)cc1 | 12.6 µM (active)
42 | CN(C)c1cc[n+](Cc2ccccc2)cc1 | 7.08 µM (active)
43 | CCOC(=O)CSc1nnc(NC(=O)c2cccc(S(=O)(=O)N3CCCCC3)c2)s1 | inactive
44 | CCOC(=O)c1ccc(N=C2SC(C(=O)NC)CC(=O)N2CCc2ccccc2)cc1 (stereo unspecified) | inactive

Row | SMILES | Potency
45 | CCCCCCc1cc2cc(-c3nnc(-c4ccccc4)o3)c(=O)oc2cc1O | 5.01 µM (active)
46 | O=C(CN1C(=O)c2cccc3cccc(c23)C1=O)N1CCCCC1 | inactive
47 | CC(CO)(CO)NC(=O)c1ccc(=O)[nH]n1 | inactive
48 | O=c1c2c(ncn1Cc1ccccc1)nc1n2CCC1 | inactive
49 | N#Cc1c(C(F)(F)F)cc(-c2cccs2)nc1N1CCCCC1 | inactive
50 | NC(=O)c1ccc(NC(=O)COC(=O)c2ccc([N+](=O)[O-])cc2)cc1 | inactive
51 | COc1ccc(-c2nnc(SCC(=O)c3cccs3)o2)c(OC)c1 | inactive
52 | COC(=O)c1ccccc1NC(=O)CSc1nnnn1C | inactive
53 | O=C(CCCN1C(=O)/C(=C/c2ccco2)SC1=S)Nc1ccccc1 | 25.1 µM (active)
54 | COc1ccc(Nc2nc(-c3ccccc3)cs2)cc1 | inactive
55 | CCNC(=S)N1CCN(CCN=CC2=C(O)CC(C)(C)CC2=O)CC1 | inactive
56 | CC1CC(=O)Nc2ccccc2N1S(=O)(=O)c1cccs1 (stereo unspecified) | inactive
57 | CCOC(=O)c1c(-c2ccc(C)cc2)csc1/N=C(\C)C1=C(O)c2ccccc2C1=O | inactive
58 | O=C(N/N=C/c1ccc2c(c1)OCO2)c1ccc(Cn2cc([N+](=O)[O-])cn2)o1 | inactive
59 | O=C(CNCc1cccs1)Nc1cc(S(=O)(=O)N2CCCC2)ccc1Cl | inactive
60 | O=S(=O)(c1ccc(Cl)cc1)N1CCCN(c2ccc(C(F)(F)F)cn2)CC1 | inactive
61 | O=C(NNC(=O)c1cnccc1C(F)(F)F)c1ccc(Cl)cc1 | inactive
62 | COc1ccc(CC(=O)NCC(=O)N/N=C/c2cc(Br)ccc2OC)cc1 | inactive
63 | O=c1c([N+](=O)[O-])cc(C(F)(F)F)cn1Cc1cccc(Cl)c1 | inactive
64 | Brc1ccc2ncnc(NCc3cccnc3)c2c1 | 1.78 µM (active)
65 | CC(C)(C)NC(=O)/C(=C/c1cccnc1)NC(=O)c1ccco1 | inactive
66 | O=C(Nc1ccccc1C(F)(F)F)N1CCCC1c1cccnc1 (stereo unspecified) | inactive
